Reference: PubChem BioAssay (Tox21)
Results filed as inconclusive are left out. Activity calls are given as the source filed them. Unless noted, the call rests on the fitted dose curve; in most records, active means well fitted curve in the direction sought with a large enough effect in the repeat runs; inconclusive means weak or mixed curves; inactive means no such curve, though single readings can be large; an effect the other way counts as inactive or inconclusive.

What was measured:
[1] = qHTS assay to identify small molecule agonists of the peroxisome proliferator-activated receptor delta (PPARd) signaling pathway - cell viability counter screen (AID 743211); further: nearly all actives have a fitted effect of over 55% in size
In short: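 Following 5 h plating at 37 C and 5% CO2, PPARd UAS-bla HEK293H cells took up test compounds for 17 h. Viability was quantified by luminescence 30 min after CellTiter-Glo addition at room temperature.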

[2] = target: Peroxisome proliferator-activated receptor delta (Homo sapiens) (UniProt Q03181); assay: qHTS assay to identify small molecule agonists of the peroxisome proliferator-activated receptor delta (PPARd) signaling pathway (AID 743212; calls by dose curve)
In short: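 Quantitative high-throughput agonist screen in a HEK293H beta-lactamase reporter line under UAS control. Compounds in DMSO, at 37 C. Fluorescence read after 2 h with FRET substrate at room temperature.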

[3] = qHTS assay to identify small molecule antagonists of the peroxisome proliferator-activated receptor delta (PPARd) signaling pathway - cell viability counter screen (AID 743213); further: nearly all actives have a fitted effect of over 50% in size
In short: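 Agonist-stimulated (L165041, 300 nM final) HEK293H PPARd UAS-bla cells are exposed to compounds for 17 h at 37 C, and ATP-based luminescence (CellTiter-Glo) from the same wells reports cytotoxicity.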

[4] = target: Peroxisome proliferator-activated receptor delta (Homo sapiens) (UniProt Q03181); assay: qHTS assay to identify small molecule antagonists of the peroxisome proliferator-activated receptor delta (PPARd) signaling pathway (AID 743215; active means well fitted inhibition curve with a large enough effect in the signal ratio in the repeat runs, not every such curve was filed as active; the % refers to the signal ratio; further: series mostly up to about 62 µM)
In short: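 PPARd-bla HEK293H cells (UAS-bla reporter) preincubated 5 h, then given compound plus 300 nM final L165041 agonist for 17 h at 37 C. Beta-lactamase activity read by LiveBLAzer B/G FRET substrate fluorescence after 2 h at room temperature.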

[5] = qHTS assay to identify small molecule antagonists of the farnesoid-X-receptor (FXR) signaling pathway - cell viability counter screen (AID 743221; active means well fitted cell-killing curve with a large enough effect in the repeat runs, not every such curve was filed as active; further: nearly all actives have a fitted effect of over 50% in size)
In short: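 Compound effects on cell number were measured as CellTiter-Glo luminescence in HEK 293T cells expressing FXR-UAS-bla, after 16 h at 37 C with 50 uM CDCA (final).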

[6] = target: Vitamin D3 receptor (Homo sapiens) (UniProt P11473); assay: qHTS assay to identify small molecule agonists of the vitamin D receptor (VDR) signaling pathway (AID 743222; calls by dose curve)
In short: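 VDR-bla cells plated 4 h at 37 C, then exposed to compounds for 16 h at 37 C. Beta-lactamase reporter activity measured by fluorescence after 2 h room-temperature loading with LiveBLAzer B/G FRET substrate.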

[7] = target: Vitamin D3 receptor (Homo sapiens) (UniProt P11473); assay: qHTS assay to identify small molecule antagonists of the vitamin D receptor (VDR) signaling pathway (AID 743223; active means well fitted inhibition curve with a large enough effect in the signal ratio in the repeat runs, not every such curve was filed as active; the % refers to the signal ratio)
In short: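 Beta-lactamase activity in VDR-bla cells is measured by FRET substrate fluorescence (2 h, room temperature) after cells spend 16 h at 37C with test compound and 3 nM final 1alpha,25-dihydroxyvitamin D3.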

[8] = qHTS assay to identify small molecule agonists of the vitamin D receptor (VDR) signaling pathway - cell viability counter screen (AID 743224); further: series mostly up to about 63 µM; nearly all actives have a fitted effect of over 50% in size
In short: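 VDR-bla cells, 4 h after plating, exposed to compounds for 16 h at 37C; viability then read in the same wells as CellTiter-Glo luminescence after 30 min at room temperature, following the bla FRET read.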

[9] = qHTS assay to identify small molecule agonists of the NFkB signaling pathway (AID 1159509; active means well fitted curve in the direction sought with a large enough effect in the signal ratio in the repeat runs, not every such curve was filed as active; the % refers to the signal ratio; further: series mostly up to about 61 µM)
In short: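 After overnight attachment, reporter cells received test compounds, DMSO or positive controls and were incubated 5 hr at 37 C. FRET substrate was then added for 1.5 hr at room temperature before dual-emission fluorescence reading.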

[10] = qHTS assay to identify small molecule agonists of the NFkB signaling pathway - cell viability counter screen (AID 1159515; calls by dose curve; further: series mostly up to about 61 µM; nearly all actives have a fitted effect of over 55% in size)
In short: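 NFkB-bla ME-180 cells, 2,000/well, plated overnight at 37 C; compound added for 5 hr at 37 C. Viability read in the same wells as the bla reporter, by CellTiter-Glo luminescence after 30 min at room temperature.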

[11] = qHTS assay to identify small molecule agonists of the endoplasmic reticulum stress response signaling pathway (AID 1159516; active means well fitted activation curve with a large enough effect in the signal ratio in the repeat runs, not every such curve was filed as active; the % refers to the signal ratio)
In short: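 CellSensor ESRE-bla HeLa cells, 1,500 per well, plated overnight, then exposed to compounds for 5 hr at 37 C. Beta-lactamase reporter read with LiveBLAzer B/G FRET substrate after 2 hr at room temperature, 405 nm excitation, 460 and 530 nm emission.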

[12] = qHTS assay to identify small molecule antagonists of the retinoid-related orphan receptor gamma (ROR-gamma) signaling pathway - cell viability counter screen (AID 1159520); further: nearly all actives have a fitted effect of over 50% in size
In short: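 Tet-on ROR gamma CHO cells were given compounds for 2 hr, then doxycycline hyclate at 1 uM final, and incubated 16 hr at 37 C. Viability was measured as ATP content by CellTiter-Glo luminescence.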

[13] = target: Nuclear receptor ROR-gamma (Homo sapiens) (UniProt P51449); assay: qHTS assay to identify small molecule antagonists of the retinoid-related orphan receptor gamma (ROR-gamma) signaling pathway (AID 1159521)
In short: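 Screening format: cell-based luciferase reporter in CHO cells with doxycycline-inducible RORγ. Compound pre-exposure lasts 2 h, doxycycline is 1 uM final, induction runs 16 h at 37 C, and ONE-Glo luminescence is read.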

[14] = qHTS assay to identify small molecule agonists of the AP-1 signaling pathway - cell viability counter screen (AID 1159525; calls by dose curve; further: nearly all actives have a fitted effect of over 55% in size)
In short: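 AP-1-bla ME-180 cells in Opti-MEM with 0.5% dialyzed FBS, compound exposure 5 h at 37 C in 15-point titration. Viability read in the same wells as ATP content by CellTiter-Glo luminescence, normalised to tetra-n-octylammonium bromide and DMSO controls.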

[15] = qHTS assay to identify small molecule agonists of the AP-1 signaling pathway (AID 1159526; calls by dose curve)
[16] = qHTS assay to identify small molecule agonists of the farnesoid-X-receptor (FXR) signaling pathway - cell viability counter screen (AID 743218); further: nearly all actives have a fitted effect of over 45% in size
In short: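 FXR-UAS-bla HEK 293T cells exposed to compounds for 16 h at 37C. Cytotoxicity read in the same wells by CellTiter-Glo luminescence after 30 min at room temperature, following the beta-lactamase FRET read.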

[17] = qHTS assay to identify small molecule antagonists of the vitamin D receptor (VDR) signaling pathway - cell viability counter screen (AID 743225); further: nearly all actives have a fitted effect of over 50% in size
In short: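 In this counter screen, VDR-bla HEK 293T cells receive test compound plus 3 nM final calcitriol for 16 h at 37C. Room-temperature steps of 2 h with the beta-lactamase substrate, then 30 min with CellTiter-Glo, precede the luminescence read.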

[18] = target: Bile acid receptor (Homo sapiens) (UniProt Q96RI1); assay: qHTS assay to identify small molecule antagonists of the farnesoid-X-receptor (FXR) signaling pathway (AID 743217; active means well fitted inhibition curve with a large enough effect in the signal ratio in the repeat runs, not every such curve was filed as active; the % refers to the signal ratio)
In short: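 FXR-UAS-bla HEK 293T cells (beta-lactamase reporter) given compound plus chenodeoxycholic acid (50 uM final), 16 h at 37C. LiveBLAzer B/G FRET substrate added for 2 h at room temperature; fluorescence read.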

[19] = target: Bile acid receptor (Homo sapiens) (UniProt Q96RI1); assay: qHTS assay to identify small molecule agonists of the farnesoid-X-receptor (FXR) signaling pathway (AID 743220; active means well fitted activation curve with a large enough effect in the signal ratio in the repeat runs, not every such curve was filed as active; the % refers to the signal ratio)
In short: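 Beta-lactamase reporter under UAS control in GeneBLAzer FXR HEK 293T cells (5000/well) measured with LiveBLAzer FRET substrate after 2 h at room temperature. Compound exposure lasted 16 h at 37C.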

Measured: Potency

Chain of Vitamin D3 receptor (Homo sapiens) (P11473 whole entry, looked up): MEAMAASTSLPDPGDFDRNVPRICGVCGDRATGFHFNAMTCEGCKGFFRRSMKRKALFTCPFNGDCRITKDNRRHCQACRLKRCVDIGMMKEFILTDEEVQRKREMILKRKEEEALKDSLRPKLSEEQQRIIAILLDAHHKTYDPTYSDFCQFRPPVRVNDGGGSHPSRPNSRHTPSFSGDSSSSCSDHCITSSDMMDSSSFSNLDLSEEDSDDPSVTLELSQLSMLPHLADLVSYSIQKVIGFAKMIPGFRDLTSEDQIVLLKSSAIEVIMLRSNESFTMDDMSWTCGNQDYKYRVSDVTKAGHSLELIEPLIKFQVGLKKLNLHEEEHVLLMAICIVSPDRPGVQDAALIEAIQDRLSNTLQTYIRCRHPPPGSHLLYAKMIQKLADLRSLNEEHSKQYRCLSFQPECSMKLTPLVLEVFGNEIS
Chain of Peroxisome proliferator-activated receptor delta (Homo sapiens) (Q03181 whole entry, looked up): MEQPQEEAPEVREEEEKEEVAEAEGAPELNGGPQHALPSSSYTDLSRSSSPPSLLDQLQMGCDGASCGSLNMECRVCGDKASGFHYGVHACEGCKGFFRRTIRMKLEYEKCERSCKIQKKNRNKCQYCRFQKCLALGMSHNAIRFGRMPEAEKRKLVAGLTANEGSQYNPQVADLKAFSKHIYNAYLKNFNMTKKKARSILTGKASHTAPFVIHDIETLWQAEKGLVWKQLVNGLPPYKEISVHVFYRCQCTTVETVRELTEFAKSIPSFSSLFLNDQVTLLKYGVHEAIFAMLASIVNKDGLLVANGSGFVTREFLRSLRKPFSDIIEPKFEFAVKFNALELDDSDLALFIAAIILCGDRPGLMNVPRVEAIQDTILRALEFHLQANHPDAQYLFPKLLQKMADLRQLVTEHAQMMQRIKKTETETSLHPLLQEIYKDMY
Chain of Bile acid receptor (Homo sapiens) (Q96RI1 whole entry, looked up): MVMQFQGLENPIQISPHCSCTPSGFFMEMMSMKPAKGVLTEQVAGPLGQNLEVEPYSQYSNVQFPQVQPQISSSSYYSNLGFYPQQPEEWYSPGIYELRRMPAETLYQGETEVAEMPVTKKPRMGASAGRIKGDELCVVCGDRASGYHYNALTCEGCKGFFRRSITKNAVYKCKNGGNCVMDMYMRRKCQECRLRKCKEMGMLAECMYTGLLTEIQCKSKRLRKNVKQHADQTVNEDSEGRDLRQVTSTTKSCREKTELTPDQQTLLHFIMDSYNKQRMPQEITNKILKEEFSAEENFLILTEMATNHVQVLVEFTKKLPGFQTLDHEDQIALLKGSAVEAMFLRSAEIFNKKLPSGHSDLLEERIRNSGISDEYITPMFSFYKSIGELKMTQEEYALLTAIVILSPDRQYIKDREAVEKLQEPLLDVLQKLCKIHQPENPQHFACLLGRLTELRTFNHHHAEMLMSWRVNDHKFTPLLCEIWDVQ

C[C@@H]1C[C@H]2[C@@H]3CCC4=CC(=O)C=C[C@]4(C)[C@@]3(F)[C@@H](O)C[C@]2(C)[C@@]1(O)C(=O)COP(=O)(O)O
inactive: [1] | [2] | [3] | [4] | [5] | [6] | [7] | [8] | [9] | [10] | [11] | [12] | [13] | [14] | [15]

C/C(C=O)=C\c1ccccc1
inactive: [1] | [2] | [3] | [4] | [16] | [5] | [6] | [7] | [8] | [17] | [9] | [10] | [11] | [12] | [13] | [14] | [15]

O=C(C(=O)c1ccco1)c1ccco1
inactive: [1] | [2] | [3] | [4] | [16] | [5] | [6] | [7] | [17] | [9] | [10] | [11] | [12] | [13] | [14] | [15]

Cc1ccc2c(c1)CCCN2
inactive: [1] | [2] | [4] | [5] | [8] | [17] | [9] | [10] | [11] | [12] | [13] | [14] | [15]

CN1C(CSCC(F)(F)F)Nc2cc(Cl)c(S(N)(=O)=O)cc2S1(=O)=O (centres undefined)
inactive: [1] | [2] | [3] | [16] | [5] | [6] | [7] | [8] | [9] | [10] | [11] | [12] | [13] | [14] | [15]

BrC(Br)C(Br)Br
inactive: [1] | [3] | [4] | [16] | [5] | [6] | [7] | [8] | [17] | [9] | [10] | [11] | [12] | [13] | [14] | [15]

O=c1[nH][nH]c(=O)c2cc([N+](=O)[O-])ccc12
inactive: [1] | [2] | [3] | [4] | [16] | [5] | [6] | [7] | [9] | [10] | [11] | [12] | [13] | [14] | [15]

O=C(O)CCS
inactive: [1] | [2] | [3] | [4] | [18] | [16] | [19] | [5] | [6] | [7] | [8] | [9] | [10] | [11] | [12] | [13] | [14] | [15]

[Cl][Nd]([Cl])[Cl]
inactive: [1] | [2] | [3] | [16] | [5] | [6] | [8] | [9] | [10] | [11] | [12] | [13] | [14] | [15]

CN=C(N)NC(=O)Nc1c(C)cccc1C
inactive: [1] | [2] | [3] | [16] | [5] | [6] | [7] | [8] | [17] | [9] | [10] | [11] | [12] | [13] | [14] | [15]

O=NN(CCCl)C(=O)NCCCl
inactive: [1] | [2] | [16] | [5] | [17] | [9] | [10] | [11] | [12] | [13] | [14] | [15]

COC(C)(C)OC
inactive: [1] | [2] | [18] | [16] | [19] | [5] | [6] | [7] | [8] | [9] | [10] | [11] | [12] | [13] | [14] | [15]

O=[N+]([O-])c1ccc2ncccc2c1
inactive: [1] | [2] | [4] | [18] | [19] | [5] | [6] | [7] | [8] | [17] | [9] | [10] | [11] | [12] | [13] | [14] | [15]

CCOC(=O)Oc1ccc(CCNC(=O)[C@H](CCSC)NC(C)=O)cc1OC(=O)OCC
inactive: [1] | [2] | [3] | [4] | [5] | [8] | [17] | [9] | [10] | [11] | [12] | [13] | [14] | [15]

O=C(O)c1cccc(Oc2ccccc2)c1
inactive: [1] | [3] | [4] | [16] | [5] | [7] | [8] | [17] | [9] | [10] | [11] | [12] | [13] | [14] | [15]
